Results on 40 molecules are retold here after PubChem BioAssay (NCI).

Molecules are shown by their SMILES. Compounds without any hit were thinned out: in the full panel of roughly 83,000, 20% have a hit.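 Plates (96-well) were seeded with cells, treated with compound at one concentration, and incubated for 48 hours before percent growth was determined.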 A number with no mark means an inactive call. Activity calls are given as the source filed them. How the source made its calls: active means growth percent below 10; inactive means the rest.

The test relates to HL-60(TB) leukemia. The test is described as follows: NCI-60 one-dose screen, 48 h (100 = growth as untreated, 0 = no growth, -100 = all killed). The note with it: 10 µM unless noted.
Regarding `CC1(n2nnnc2N2CCCN(c3ncccc3N)CC2)CCC1`, the growth was 102%.
Then `CN1CCN(c2ccc(Nc3c4ccccc4nc4ccccc34)cc2)CC1`, with 119%.
Then `c1ccc2oc(-c3cnc4nonc4n3)cc2c1`, with 90.9%; and `C=CCC(O)C=C` (stereo not given), with 101%.
Then `COc1ccccc1N1CCCSC1=Nc1ccccc1`, with 50.1%; and `CC(C)C[C@H](C(=O)N[C@@H](C)C(N)=O)N1CC=CCN(O)S1(=O)=O`, with 110% [5 µM]; and `CC(=O)Oc1ccc(C)cc1C`, with 95%.
For the molecule `COc1cccc(-c2nc3sccn3c2-c2ccnc(NCCNS(=O)(=O)c3cccc(F)c3)c2)c1`, the growth is -1.8% (active).
Regarding `CC(C)(C)c1cc(-c2nc3ccc(N4CCN(CCO)CC4)cc3[nH]2)cc(C(C)(C)C)c1O`, the growth was 63.5%.
Then `COc1cc(OC)c(/C=C/c2c3ccccc3cc[n+]2C)c(OC)c1`, with -25.1% (active).
Then `CN(C)c1ccc(/C=C/c2c(F)cccc2F)cc1`, with 98.8%; and `CC1CCCC(C(=O)O)C1C(=O)O` (stereo not given), with 81.8%; and `COc1ccc(OC)c(/C=C2\Oc3cc(OCCCN4CCCC4)ccc3C2=O)c1`, with 87.5%.
Then `COc1ccc(C(=O)c2cc(OC)c(OC)c(OC)c2)cc1/C=C/C(=O)c1ccc(F)cc1`, with 93.2%; and `CCOc1cc(/C=C/C(=O)C(C(=O)/C=C/c2ccc(OC(=O)CNc3nnc(C)s3)c(OCC)c2)C(=O)CNc2nnc(C)s2)ccc1OC(=O)CNc1nnc(C)s1`, with -46.4% (active).
For `NS(=O)(=O)c1ccc(CCn2c(SCC(=O)N/N=C/c3cccnc3)nc3ccccc3c2=O)cc1`, the growth is 80.4%.
Then `O=c1[nH]c(-c2ccccn2)nc2sc3c(c12)CCCCCC3`, with 10.9%.
Take `CCCCCCCCCN(CCCCCCCCC)C(C)C(=O)c1ccc2cc(Br)c3ccccc3c2c1` (stereo not given): the growth was 102%.
In the case of `Cn1cc(-c2nonc2-c2cn(C)c3ccc(F)cc23)c2ccccc21`, the growth is -24.3% (active).
Then `CCOC(=O)N1C/C(=C/c2ccc(Cl)cc2)C(=O)/C(=C/c2ccc(Cl)cc2)C1`, with 61.5%; and `Nc1cc(NN=C(c2ccc(O)cc2)c2ccc(O)cc2)c([N+](=O)[O-])cc1[N+](=O)[O-]`, with 66.4%.
Take `Cc1ccccc1-c1cc(-c2ccc(Br)s2)[nH]c(=O)c1C#N`: the growth is 82%.
For `COc1ccc(-c2nc(SCC(C)C)nc(N/N=C(/C)c3ccc(OC)c(OC)c3)c2C#N)cc1` the value was 89.4%; for `CCOS(=O)(=O)c1ccc([N+](=O)[O-])cc1`, 95.9%; for `Nc1c(C(=O)Nc2cccc([N+](=O)[O-])c2)sc2nc3c(cc12)C(O)CCC3` (stereo not given), 9.71% (active).
For `O=C(O)c1cn(C2CC2)c2cc(N3CCN(C(=O)CSc4nnc(-c5ccc(Cl)cc5)n4-c4ccccc4)CC3)c(F)cc2c1=O` the value was 91.1%.
As to `CCN(CC)C12CCCCC1(C)C(C#N)(C#N)C(C#N)=C(N)O2` (stereo not given), the growth is 72.5%.
As for `COc1ccc(-c2nn(C(=O)c3cc(OC)c(OC)c(OC)c3)c3cc(N)ccc23)cc1`, the growth was 5.67% (active).
Regarding `CC/C(=N/NC(N)=O)c1ccccc1`, the growth is 101%.
For `CCN(CC)CC(C)Nc1ccc([N+](=O)[O-])c2sc3ccccc3c(=O)c12` (stereo not given), the growth was -26.2% (active).
With `C=CC[n+]1c(/C=C2\Sc3ccccc3N2C)sc(-c2ccccc2)c1-c1ccccc1`, the growth was -25.5% (active).
For `O=C(Nc1cccc(C2=NCCN2)c1)c1cccc(C(=O)Nc2cccc(C3=NCCN3)c2)c1` the value was 98.7%.
With `CC(=O)CC/C=C(\C)[C@H](O)[C@H](C)C(=O)O[C@H]1C[C@H](C)C=C2C=C[C@@]3(C)O[C@@H](O)CC(=O)[C@]3(C)[C@H]21`, the growth is -21.3% (active).
For `COc1ccc(-c2nc(N/N=C/c3cccc(Br)c3)nc(N3CCOCC3)c2C#N)cc1` the value was 10.7%; for `COc1cc(/C=C2\CCCC3C2=Nc2ccccc2NC3c2cc(OC)c(OC)c(OC)c2)cc(OC)c1OC` (stereo not given), 1.55% (active); for `N/C(=N\OC(=O)c1ccccc1)C(C(=O)NOC(=O)c1ccccc1)C1CCCCC1` (stereo not given), 1.73% (active).
With `CCC(C)CC(N)O` (stereo not given), the growth was 120%.
For `COc1cccc(-c2nc3sccn3c2-c2ccnc(NCCNS(=O)(=O)c3ccc(C(F)(F)F)cc3)c2)c1` the value was 14.9%; for `O=C1C(Cl)=C(NCCCN(CCCNC2=C(Cl)C(=O)c3ccccc3C2=O)C2=C(Cl)C(=O)c3ccccc3C2=O)C(=O)c2ccccc21`, 37.6%; for `COc1cc(C2=NOC(c3cc(OC)c(OC)c(OC)c3)C2)ccc1OCCCCOc1cc2c(cc1OC)C(=O)N1CCC[C@H]1C=N2` (stereo not given in full), -22.7% (active).
